# Paper PMC4552634, “A New Set of Chemical Starting Points with Plasmodium falciparum Transmission-Blocking Potential for Antimalarial Drug Discovery” (PLoS ONE, 2015)
# Screen size: about 13,000 compounds; about 3,200 (25%) showed an effect of 50% or more. This is one part of the list.
# System: P. falciparum stage V gametocytes
# Parameters: BacTiter-Glo ATP luminescence viability of purified stage V gametocytes in 384-well plates, per cent inhibition versus DMSO
# Conditions: 48 h, 5 µM; inhibitor
row,Compound,% Inhibition
1,COc1ccccc1CCCON1C(N)=NC(N)=NC1(C)C [TCMDC-131723],17.71%
2,NC(N)=Nc1cccc(NC(=O)Nc2cccc(N=C(N)N)c2)c1 [TCMDC-137209],-4.06%
3,COc1cc(Nc2ncnc3cc(OC)c(OC)cc23)cc([N+](=O)[O-])c1 [TCMDC-138138],82.08%
4,O=C(/C=C/c1ccc(Cl)c(Cl)c1)NC1C2CCC1CC(CN1CCC(c3c[nH]c4ccccc34)CC1)C2 (stereo not shown) [TCMDC-139811],36.93%
5,COc1ccc2oc(=O)c(C#N)c(O)c2c1 [TCMDC-131398],-8.165%
6,CCOC(=O)CCCOc1c(OC)cc(Cc2cnc(N)nc2N)cc1OC [TCMDC-137899],-8.343%
7,Cc1noc(C)c1-c1ccc2c(Nc3ccccc3C(C)(C)C)c(C(=O)NCc3ccccc3)cnc2c1.Cl [TCMDC-136366],-19.07%
8,Oc1ccc(-c2cc(COc3ccccc3C(F)(F)F)c(C3=CCNCC3)cc2COc2ccccc2C(F)(F)F)cc1 [TCMDC-134520],89.52%
9,COc1ccc2nccc([C@@H](O)CNCCCN(C)CCOc3cc(F)cc(F)c3)c2c1 [TCMDC-141051],75.1%
10,CC(=O)N/N=C/[C@H](CCc1ccccc1)NC(=O)[C@H](CC(C)C)NC(=O)c1cccc(OCCN2CCOCC2)c1 [TCMDC-135972],30.82%
11,Cc1cc(NCCCCCCN)nc(Nc2ccc(Cl)cc2)n1 [TCMDC-138191],54.5%
12,CC(C)(C)c1ccc(N2C(N)=NC(N)=NC2(C)C)cc1 [TCMDC-137713],2.693%
13,CN1CCC(OC(=O)c2cc3cc(-c4ccccc4)ccc3n2S(=O)(=O)c2ccccc2)CC1 [TCMDC-139104],88.58%
14,Nc1nc2ccc(CN(C=O)c3ccc(C(=O)N[C@@H](CCC(=O)O)C(=O)O)cc3)cc2c(=O)[nH]1 [TCMDC-132048],3.734%
15,CC(=O)Nc1ccc(C(=O)Nc2ccc(-c3cccc(-c4nc5c(C)cccc5[nH]4)c3)cc2)cn1 [TCMDC-136831],74.93%
16,O=c1ccc2ccc(F)c3c2n1CC3CN1CCC(NCc2ccc(-c3cccc(Cl)c3)nc2)CC1 (stereo not shown) [TCMDC-134409],-72.08%
17,Cc1cccc(CN2CCC(Oc3ccc(NC(=O)c4cccs4)cc3Cl)CC2)n1 [TCMDC-133964],24.07%

row,Compound,% Inhibition
1,COC(=O)Nc1cc(C(F)(F)F)ccc1N1CCCC(NS(=O)(=O)c2ccc(C(C)(C)C)cc2)C1 (stereo not shown) [TCMDC-134158],-30.72%
2,c1ccc([C@H]2CN3CCSC3=N2)cc1 [TCMDC-125847],1.326%
3,COc1ccc(/C=C/C(=O)N2CCc3cc4nccc(N5CCN6CCC[C@H]6C5)c4cc32)cc1 [TCMDC-140046],-29.41%
4,CCCCCCN1CCC(NCc2ccc(C)cc2)CC1 [TCMDC-141667],-37.31%
5,NC(N)=NN=CC(=O)Nc1ccc(Cl)c(Cl)c1 [TCMDC-137466],-3.448%
6,N#Cc1ccc(NC(=O)Nc2ccc3c(c2)CCN(C2CCC2)CC3)cc1 [TCMDC-135861],25.77%
7,O=C(N[C@@H](CC1CCCCC1)C(=O)NC1CCCCCC1)c1ccc(O)c(-c2ccc(Cl)c(Cl)c2)c1 [TCMDC-140847],37.48%
8,O=C(Nc1ccc(F)c(C(F)(F)F)c1)N[C@H]1CCN(CCCCCNC(=O)C2CC2c2ccc(Cl)c(Cl)c2)C1 (stereo partly drawn) [TCMDC-136270],88.79%
9,CC(C)CCN1CCCN(Cc2cccc(C(=O)Nc3ccc(C(C)(C)C)cc3)c2)CC1 [TCMDC-136605],-26.48%
10,COCC(=O)N(Cc1ccccc1-c1cccc(CNCCc2ccccc2)c1)C1CCN(Cc2ccccc2)CC1 [TCMDC-140533],103.5%
11,COc1ccc(CNCc2ccc(-c3ccc(-c4nc5cc(F)ccc5[nH]4)cc3)cc2)cc1.O=C(O)C(F)(F)F [TCMDC-132725],-52.38%
12,COc1ccccc1C(C)NCC(=O)Nc1ccccc1Sc1ccccc1 (stereo not drawn) [TCMDC-124877],-2.069%
13,O=C(C1CCN(c2nnnn2-c2ccccc2)CC1)N1CCc2ccccc2C1 [TCMDC-123642],26.99%
14,COc1cccc(CN2CCCC(OC(c3ccccc3)c3ccccc3)C2)c1O (stereo not shown) [TCMDC-136385],-25.83%
15,O=C(/C=C/c1ccc(Cl)c(Cl)c1)NCCCCCN1CCC(NC(=O)c2ccc3ccccc3c2)CC1 [TCMDC-135869],-22.99%
16,FC(F)(F)c1ccc2nc(-c3ccc(-c4ccc(CNCc5ccccc5)cc4)cc3)[nH]c2c1 [TCMDC-132705],55.9%
17,CCC[C@@H]([C@@H](CC1CCCCC1)C(=O)NC(C(=O)Nc1nccs1)C(CC)c1ccccc1)N(O)C=O (stereo partly drawn) [TCMDC-137999],-15.87%
